# Only some compounds are listed: those with a hit (about 1.2% of all), similar ones and a draw of the others.
# RGS8-Gao reg: human RGS8-Galphao interaction regulation; P09471; multiplexed bead flow cytometry, RGS8-Galphao binding; actives lie on both sides; response (percent of control binding), % at 10 µM; 0.34% of 220,000 active; AID 1423; in the data active = response below about 60% or above about 140%; inactive = in between;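 note: Galphao activated as the GDP aluminium fluoride complex binding bead-coupled RGS8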
# Target sequence (P09471 whole entry, looked up): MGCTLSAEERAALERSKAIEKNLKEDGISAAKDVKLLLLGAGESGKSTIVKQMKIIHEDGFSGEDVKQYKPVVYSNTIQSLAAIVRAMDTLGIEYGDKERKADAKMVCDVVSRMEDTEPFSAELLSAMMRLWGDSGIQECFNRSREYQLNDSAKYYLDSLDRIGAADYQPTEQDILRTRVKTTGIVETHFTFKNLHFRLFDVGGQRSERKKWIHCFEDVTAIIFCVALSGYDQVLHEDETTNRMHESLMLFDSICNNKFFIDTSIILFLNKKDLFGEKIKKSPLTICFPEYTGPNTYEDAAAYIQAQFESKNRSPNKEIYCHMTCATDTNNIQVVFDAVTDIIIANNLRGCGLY
# GSH fluor: compound fluoresces at 488/530 nm on GSH beads; AID 1776; GSH beads flow cytometry, compound fluorescence 488/530 nm; stronger effect = higher value; fluorescence (KMESF) at 10 µM; 0.25% of 190,000 active; in the data active = fluorescence above about 89;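 note: glutathione beads carrying GST-tagged Bcl family fusion proteins plus one bare bead set; values are compound well signal with DMSO vehicle wells as background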
# RGS7-Gao reg: human RGS7-Galphao interaction regulation | Multiplexed bead flow cytometry, RGS7-Galphao binding; actives lie on both sides | binding response (% of control), % at 10 µM | 0.35% of 220,000 active; in the data active = binding response below about 49% or above about 150%; inconclusive = no clear call, values can overlap the other calls; inactive = in between;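 note: fluorescent Galphao held in activated GDP-AlF4 state binding bead-coupled RGS7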
# RGS16-Gao: RGS16-Galphao interaction regulator (human). bead-based flow cytometry RGS16-Galphao binding, fluorescence; actives lie on both sides. binding response (% of control), % at 10 µM. 0.38% of 220,000 active; call rule not given here;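 note: Galphao activated by GDP with aluminum fluoride before binding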
# RGS4-Gao reg: human RGS4-Galphao interaction regulation; P09471; Multiplexed bead flow cytometry, RGS4-Galphao binding; actives lie on both sides; binding response (% of control), % at 10 µM; 0.33% of 220,000 active; AID 1415; in the data active = binding response below about 49% or above about 150%; inactive = in between;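 note: fluorescent Galphao activated with aluminum fluoride binding bead-coupled RGS4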
# Avidin fluor: compound fluoresces at 488/530 nm on avidin beads; fluorescence (KMESF) at 10 µM; compound fluorescence 488/530 nm, flow cytometry; stronger effect = higher value; 0.38% of 220,000 active; AID 1775; in the data active = fluorescence above about 47
# An asterisk follows results filed as active; ? = inconclusive; nt = no result shown.
SMILES,RGS8-Gao reg,GSH fluor,RGS7-Gao reg,RGS16-Gao,RGS4-Gao reg,Avidin fluor
O=C(Nc1ccccc1NC(=O)c1ccco1)c1ccco1,6.2*,11,-19*,-27*,-45*,-4
O=c1/c(=C/c2ccccn2)sc2n1CN(c1ccccc1)CN=2,101,3,92,52,88,3
O=C(NCC1CC1)Nc1cccs1,100,nt,?,99,102,23
O=C1c2ccncc2C(=O)N1CO,8.6*,11,-10*,-20*,-31*,-3
CN(CC(=O)N1CCCCCC1)S(=O)(=O)c1ccc(F)cc1,100,11,97,101,98,21
Cc1nc2ccccc2nc(C)c1=NO,101,13,94,99,100,8
Nc1nc(-c2ccc(F)cc2)cc(C(F)(F)F)n1,101,11,99,102,102,10
S=C(NC1CC1)NC1CCCc2ccccc21 (stereo unspecified),110,12,104,115,106,15
O=C(Nc1ccc(Cl)cc1Cl)C1=Cc2ccccc2OC1,93,14,84,91,92,9
Cc1ccc2[nH]c(-c3ccccc3)cc(=O)c2c1,96,12,103,94,98,33
FC(F)(F)c1ccc(NC(=S)NCc2ccccc2)cc1,103,17,99,104,101,25
CC(C)(C)NC(=O)CN(C(=O)CNC(=O)c1cccs1)c1ccc2c(c1)OCCO2,101,24,100,101,101,14
CC(C)(CNS(=O)(=O)c1ccc(F)cc1)CNS(=O)(=O)c1ccc(F)cc1,101,38,114,104,107,51*
COCCNc1ccnc2c(Cl)cccc12,96,26,104,77,99,4
Cc1oc2c(O)c(O)ccc2c(=O)c1-c1cnn(-c2ccccc2)c1,67,4,46*,35,43*,11
COc1ccc2[nH]c(=O)c(CN(Cc3nnnn3Cc3ccc(F)cc3)CC3CCCO3)cc2c1 (stereo unspecified),100,12,144,104,108,105*
O=C(CSc1nnc(-c2ccncc2)o1)N1CCc2ccccc2C1,105,12,110,110,102,47*
Cc1sc(NC(=O)c2cccs2)c(C(=O)OC(C)C)c1C,106,102*,105,108,110,5
O=C(NN1C(=O)c2ccccc2C1=O)c1ccc2c(c1)C(=O)N(CC1CCCO1)C2=O (stereo unspecified),104,nt,?,110,112,52*
Clc1cccc(-c2cc3nc4c(c(N5CCN(c6cnccn6)CC5)n3n2)CCCC4)c1,77,104*,74,104,67,3
O=C(Nc1c(C(=O)Nc2cccc3ccccc23)cnn1-c1ccccc1)c1ccco1,101,99*,99,105,101,7
O=C(CN1CCOCC1)N1CCN(S(=O)(=O)c2ccccc2)C1c1ccccc1 (stereo unspecified),99,14,105,99,101,59*
O=C(Nc1nc2c(s1)CCCC2=O)c1cnccn1,102,269*,96,101,99,8
COc1cccc(C(=O)N2CCN(C(=O)Cc3ccccc3)CC2)c1,104,22,107,104,95,54*
CC1CCc2c(sc(NC(=O)c3ccccc3C(=O)O)c2C#N)C1 (stereo unspecified),100,41,128,96,88,64*
SMILES,RGS8-Gao reg,GSH fluor,RGS7-Gao reg,RGS16-Gao,RGS4-Gao reg,Avidin fluor
COc1ccc(NC(=S)NCCc2ccccc2)c(OC)c1,104,35,100,109,103,6
COc1ccc(CCNC(=O)/C=C/c2cc(OC)c(OC)c(OC)c2)cc1OC,97,15,?,99,119,73*
CCN=C1S/C(=C\c2ccc(OC)c(OCC)c2)C(=O)N1CC,108,106*,108,121,109,8
O=c1[nH]c2ccc(NC(=S)Nc3ccc(F)cc3)cc2[nH]1,106,nt,?,102,107,7
COc1cc(N2CN=c3s/c(=C\c4ccccn4)c(=O)n3C2)cc(OC)c1OC,102,265*,106,107,110,9
CCc1cc2c(N3CCCCC3)ncnc2s1,108,247*,108,113,108,6
O=C1c2ccccc2NC(c2ccc3c(c2)OCCO3)N1c1ccc2c(c1)OCCO2 (stereo unspecified),101,262*,102,103,107,8
CC(Nc1n[nH]c(=S)[nH]c1=O)C(=O)OCc1ccccc1 (stereo unspecified),96,238*,102,59,112,6
COc1ccc(Cc2noc(COc3ccc(Cl)cc3)n2)cc1,99,92*,100,100,98,11
Cc1cc(C(F)F)nn1CC(=O)NC1C(=O)N2C(C(=O)O)=C(CSc3nnnn3C)CSC12 (stereo unspecified),97,64,132,101,113,58*
CC(C)(C)C1CCC(=NNC(=O)CN(c2ccccc2)S(=O)(=O)c2ccccc2[N+](=O)[O-])CC1 (stereo unspecified),101,20,128,103,145,53*
COc1cc(/C=N/N(C)c2ccccc2)ccc1O,100,4,98,101,98,8
Cc1cccc(OCc2nnc(SCC(=O)NCCc3ccccc3)o2)c1,100,243*,104,102,99,10
Cn1nnc(NC(=O)CSc2ccc(Cl)cc2)n1,99,25,105,98,99,48*
O=C(COc1ncnc2ccccc12)N1CCN(S(=O)(=O)c2ccccc2)CC1,99,21,99,89,98,12
CC(C)c1ccc(NC(=O)COC(=O)C2=COCCO2)cc1,121,19,108,187,112,6
COC(=O)C1=C(C)OC(N)=C(C#N)C1c1cc(C)sc1C (stereo unspecified),108,273*,112,103,104,7
CC(C)CNC(=O)COC(=O)c1cc(Cl)cc(Cl)c1N,95,265*,95,99,93,7
O=C(O)CCCn1cc(NC(=O)c2ccc(Br)o2)cn1,99,13,91,107,99,6
Nc1ccc2oc(-c3ccccc3Cl)nc2c1,100,12,96,98,102,14
CCN(CC)c1ccc(/C=N\N2CCN(Cc3ccc(C)cc3)CC2)cc1,103,20,106,109,105,12
Cc1[nH]nc(SCC(=O)N2CCC(C)CC2)c1[N+](=O)[O-],100,17,99,99,100,35
CCOc1cc(S(=O)(=O)NCc2ccncc2)ccc1Cl,101,12,98,103,99,10
